Where a name gives a salt, the structure may show the parent alone.
Experiments:
RIVA [1] = assay: growth inhibition by drug plus 177Lu-lilotomab satetraxetan (1 - RLU/untreated control) (fraction); higher = stronger inhibition; conditions: 177Lu-lilotomab satetraxetan 0.5 ug/ml
Summary of the method: (§1)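 Growth inhibition was calculated from RealTime-Glo RLU against untreated no-drug wells. Values equal 1 − RLU/mean of 48 untreated no-drug wells per plate, read daily from day 3 after 1 h at 37°C. RIVA and U-2932 cells, with or without 18 h pretreatment by a radiolabelled anti-CD37 antibody conjugate (~600 MBq/mg; 0.5 µg/ml RIVA, 1 µg/ml U-2932), were washed and plated at 3,000 cells/well on compound-printed plates at 10/100 nM (RIVA) or 10/1,000 nM (U-2932).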

U-2932 [2] = assay: growth inhibition by drug alone (1 - RLU/untreated control) (fraction); higher = stronger inhibition; conditions: 177Lu-lilotomab satetraxetan 0 ug/ml
Summary of the method: as §1

RIVA [3] = assay: as above; conditions: 177Lu-lilotomab satetraxetan 0 ug/ml
Summary of the method: as §1

U-2932 [4] = assay: growth inhibition by drug plus 177Lu-lilotomab satetraxetan (1 - RLU/untreated control) (fraction); higher = stronger inhibition; conditions: 177Lu-lilotomab satetraxetan 1 ug/ml
Summary of the method: as §1

Compound	growth inhibition by drug plus 177Lu-lilotomab satetraxetan (RIVA [1]; 100 nM, time (day): 5)	growth inhibition by drug plus 177Lu-lilotomab satetraxetan (RIVA [1]; 100 nM, time (day): 6)	growth inhibition by drug alone (U-2932 [2]; 10 nM, time (day): 3)	growth inhibition by drug alone (U-2932 [2]; 10 nM, time (day): 4)	growth inhibition by drug alone (U-2932 [2]; 10 nM, time (day): 5)	growth inhibition by drug alone (U-2932 [2]; 10 nM, time (day): 6)	growth inhibition by drug alone (U-2932 [2]; 1000 nM, time (day): 3)	growth inhibition by drug alone (U-2932 [2]; 1000 nM, time (day): 4)	growth inhibition by drug alone (U-2932 [2]; 1000 nM, time (day): 5)	growth inhibition by drug alone (U-2932 [2]; 1000 nM, time (day): 6)	growth inhibition by drug alone (RIVA [3]; 10 nM, time (day): 3)	growth inhibition by drug alone (RIVA [3]; 10 nM, time (day): 4)	growth inhibition by drug alone (RIVA [3]; 10 nM, time (day): 5)	growth inhibition by drug alone (RIVA [3]; 10 nM, time (day): 6)	growth inhibition by drug alone (RIVA [3]; 100 nM, time (day): 3)	growth inhibition by drug alone (RIVA [3]; 100 nM, time (day): 4)	growth inhibition by drug alone (RIVA [3]; 100 nM, time (day): 5)	growth inhibition by drug alone (RIVA [3]; 100 nM, time (day): 6)	growth inhibition by drug plus 177Lu-lilotomab satetraxetan (U-2932 [4]; 10 nM, time (day): 3)	growth inhibition by drug plus 177Lu-lilotomab satetraxetan (U-2932 [4]; 10 nM, time (day): 4)	growth inhibition by drug plus 177Lu-lilotomab satetraxetan (U-2932 [4]; 10 nM, time (day): 5)	growth inhibition by drug plus 177Lu-lilotomab satetraxetan (U-2932 [4]; 10 nM, time (day): 6)	growth inhibition by drug plus 177Lu-lilotomab satetraxetan (U-2932 [4]; 1000 nM, time (day): 3)	growth inhibition by drug plus 177Lu-lilotomab satetraxetan (U-2932 [4]; 1000 nM, time (day): 4)	growth inhibition by drug plus 177Lu-lilotomab satetraxetan (U-2932 [4]; 1000 nM, time (day): 5)	growth inhibition by drug plus 177Lu-lilotomab satetraxetan (U-2932 [4]; 1000 nM, time (day): 6)	growth inhibition by drug plus 177Lu-lilotomab satetraxetan (RIVA [1]; 10 nM, time (day): 3)	growth inhibition by drug plus 177Lu-lilotomab satetraxetan (RIVA [1]; 10 nM, time (day): 4)	growth inhibition by drug plus 177Lu-lilotomab satetraxetan (RIVA [1]; 10 nM, time (day): 5)	growth inhibition by drug plus 177Lu-lilotomab satetraxetan (RIVA [1]; 10 nM, time (day): 6)	growth inhibition by drug plus 177Lu-lilotomab satetraxetan (RIVA [1]; 100 nM, time (day): 3)	growth inhibition by drug plus 177Lu-lilotomab satetraxetan (RIVA [1]; 100 nM, time (day): 4)
Cc1ccc(C(=O)N(CCCN)[C@@H](c2oc3cc(Cl)ccc3c(=O)c2Cc2ccccc2)C(C)C)cc1	0.979	0.981																														
O=NN(CCCl)C(=O)NC1CCCCC1 [Lomustine (CeeNU)]	0.488	0.501	0.0125	-0.0069	-0.0761	-0.178	-0.00465	0.00866	-0.0378	0.00712	-0.055	-0.0849	-0.137	-0.324	-0.313	-0.232	-0.254	-0.408	0.00156	0.0498	0.0878	0.11	-0.00262	0.0596	0.0893	0.149	0.573	0.596	0.607	0.603	0.383	0.486
COc1cccc2c1C(=O)c1c(O)c3c(c(O)c1C2=O)C[C@@](O)(C(C)=O)C[C@@H]3O[C@H]1C[C@H](N)[C@H](O)[C@H](C)O1 [Daunorubicin HCl (Daunomycin HCl)]	0.94	0.96	0.144	0.147	0.0841	0.0306	0.971	0.975	0.98	0.983	0.109	0.134	0.15	0.0495	0.569	0.743	0.857	0.915	0.21	0.265	0.341	0.415	0.978	0.982	0.984	0.987	0.833	0.844	0.868	0.902	0.87	0.915
Cn1c(=O)c(F)c(Nc2ccc(I)cc2F)c2c(=O)n(C[C@@H](O)CO)cnc21	0.55	0.496	0.14	0.135	0.0576	-0.0158	0.131	0.169	0.099	0.12	0.0885	0.0594	-0.0237	-0.205	-0.0966	-0.077	-0.161	-0.342	0.103	0.169	0.176	0.21	0.189	0.254	0.249	0.347	0.522	0.484	0.489	0.487	0.579	0.588
Cc1cccc(-c2nn3c(c2-c2ccnc4ccc(C(N)=O)cc24)CCC3)n1	0.459	0.437	-0.0698	-0.0435	-0.0298	0.0787	-0.0166	-0.0114	-0.0422	-0.0441	-0.233	-0.26	-0.269	-0.342	-0.0721	-0.126	-0.16	-0.229	-0.116	-0.0664	-0.0409	0.0836	0.0167	0.0206	-0.00167	0.117	0.371	0.487	0.502	0.523	0.372	0.444
CN(C)C[C@@H]1CCn2cc(c3ccccc32)C2=C(C(=O)NC2=O)c2cn(c3ccccc23)CCO1	0.554	0.545	0.148	0.0748	0.0024	-0.0699	0.292	0.306	0.226	0.249	0.0588	0.0867	-0.0102	-0.214	0.041	0.0997	0.0496	-0.0383	0.0704	0.125	0.141	0.173	0.448	0.48	0.458	0.49	0.423	0.561	0.581	0.582	0.462	0.539
CCN(CC)CCCC(C)Nc1nc(C)cc(Nc2ccc3nc(C)cc(N)c3c2)n1 (stereo not given)	0.548	0.545	0.0927	0.0716	-0.114	-0.134	0.0662	0.0733	-0.022	-0.107	-0.0541	-0.0225	-0.0658	-0.279	-0.31	-0.199	-0.249	-0.391	0.0413	0.106	0.161	0.181	0.092	0.11	0.165	0.255	0.572	0.606	0.627	0.625	0.489	0.538
CC1(C)CCC(c2ccc(Cl)cc2)=C(CN2CCN(c3ccc(C(=O)NS(=O)(=O)c4ccc(N[C@H](CCN5CCOCC5)CSc5ccccc5)c(S(=O)(=O)C(F)(F)F)c4)cc3)CC2)C1 [ABT-263 (Navitoclax)]	0.983	0.983	-0.00418	-0.0018	-0.0135	0.024	0.0839	0.635	0.85	0.894	0.116	0.0668	0.0479	-0.0157	0.977	0.976	0.975	0.974	-0.0296	-0.00166	0.0241	0.15	0.115	0.591	0.816	0.904	0.568	0.593	0.605	0.604	0.984	0.983
CC(=O)O[C@@]12CO[C@@H]1C[C@H](O)[C@@]1(C)C(=O)[C@H](O)C3=C(C)[C@@H](OC(=O)[C@H](O)[C@@H](NC(=O)OC(C)(C)C)c4ccccc4)C[C@@](O)([C@@H](OC(=O)c4ccccc4)[C@H]21)C3(C)C [Docetaxel (Taxotere)]	0.985	0.987	0.953	0.965	0.974	0.978	0.964	0.972	0.977	0.98	0.953	0.967	0.973	0.973	0.949	0.964	0.969	0.971	0.96	0.971	0.977	0.983	0.966	0.977	0.982	0.985	0.968	0.982	0.985	0.988	0.967	0.979
CN1CC[C@H](c2c(O)cc(O)c3c(=O)cc(-c4ccccc4Cl)oc23)[C@H](O)C1 [Flavopiridol hydrochloride]	0.704	0.72	-0.0754	-0.0311	-0.0181	0.00401	0.957	0.967	0.974	0.979	-0.111	-0.116	-0.189	-0.255	0.504	0.533	0.499	0.385	-0.0108	0.0505	0.0958	0.189	0.965	0.972	0.978	0.983	0.521	0.567	0.566	0.567	0.615	0.69
C#Cc1cccc(Nc2ncnc3cc(OC)c(OCCCCCCC(=O)NO)cc23)c1	0.926	0.923	-0.0221	-0.0137	-0.0216	0.0129	0.966	0.973	0.975	0.978	-0.19	-0.225	-0.209	-0.242	0.881	0.779	0.749	0.672	-0.132	-0.086	-0.0994	-0.0508	0.971	0.977	0.981	0.984	0.365	0.467	0.495	0.496	0.935	0.924
O=C(/C=C/C#Cc1cccc(NS(=O)(=O)c2ccccc2)c1)NO [Oxamflatin]	0.691	0.686	0.0723	0.054	0.00482	-0.0197	0.851	0.808	0.766	0.702	0.0849	0.0278	0.0468	0.0353	0.675	0.482	0.435	0.389	-0.0134	0.0236	0.0539	0.158	0.941	0.947	0.958	0.96	0.518	0.564	0.59	0.607	0.726	0.683
CC(C)(C)c1cnc(CSc2cnc(NC(=O)C3CCNCC3)s2)o1	0.373	0.353	-0.112	-0.121	-0.0865	-0.0439	0.946	0.962	0.971	0.978	-0.214	-0.262	-0.264	-0.28	-0.524	-0.411	-0.58	-0.723	-0.136	-0.0562	0.00872	0.121	0.955	0.966	0.975	0.983	0.484	0.533	0.556	0.564	0.267	0.359
CCOc1cc2ncc(C#N)c(Nc3ccc(F)c(Cl)c3)c2cc1NC(=O)/C=C/CN(C)C [Pelitinib (EKB-569)]	0.372	0.405	-0.0434	-0.0318	-0.0741	-0.211	0.227	0.204	0.154	0.148	-0.202	-0.214	-0.259	-0.439	-0.558	-0.51	-0.627	-0.809	-0.0948	-0.0187	-0.0319	-0.0653	0.276	0.3	0.292	0.357	0.334	0.432	0.448	0.476	0.182	0.368
COc1ccc(CCN(C)CCCOc2ccc(S(=O)(=O)c3c(C(C)C)n(C)c4ccccc34)cc2)cc1OC	0.542	0.544	0.0869	0.0667	0.0917	-0.0299	0.0603	0.0699	-0.0056	-0.132	0.00966	0.000445	-0.0789	-0.342	-0.377	-0.25	-0.308	-0.545	0.0456	0.0938	0.156	0.171	0.135	0.145	0.18	0.298	0.605	0.642	0.664	0.661	0.48	0.536
